The text below walks through data of ChEMBL document CHEMBL3988442, “University of Dundee, Small-Polar-MMV Screening Library” (2021).

The whole screen tested about 48,000 compounds, of which about 13,000 (27%) showed an effect of 50% or more. The list shows a part of the results.

The subject of this test is Wolbachia pipientis. As to the kind of experiment: Anti-Wolbachia Cell-Based Screen. Type of test: functional. The arrangement: scale not given: in the data most compounds retested in dose-response had high values. Particulars: 5 µM.
With `O=C(CCNC(=O)c1ccc(Cl)cc1)NCc1nc(C2CC2)no1`, the “Percent Effect” value is on record as -6.02%.
In the case of `O=C(O)C(F)(F)F.O=C(O)C(F)(F)F.c1csc(CN2CCC3(CC2)CCN(CC2CCOCC2)C3)n1` it was -8.285%.
The same measure for `CC(CNS(C)(=O)=O)c1ccc(F)c(F)c1` (stereo unspecified): 0.4429%; for `CC1CCN(Cc2cnc(S(=O)(=O)CC3CC3)n2CC2CCCO2)CC1` (stereo unspecified): 3.735%.
In the case of `O=C(NCCCn1cccn1)c1csc2c1CCCC2` it was -1.067%; in that of `CN(Cc1ccccc1)C1(C(=O)NCC(N)=O)Cc2ccccc2C1`, -1.712%; in that of `O=C(Nc1cc(C2CCOCC2)[nH]n1)c1cc[nH]n1`, -3.397%.
As to `NC(=O)NCC(=O)N1C[C@H]2CC[C@@H]1CN(Cc1ccccc1)C2`, the “Percent Effect” value is on record as -2.465%.
The same measure for `CCc1nc2c(NCC3COc4c(cccc4OC)C3)ncnc2o1` (stereo unspecified): -3.271%.
The same measure for `COc1ccc2c(c1)OCC(CNC(=O)c1ccc(=O)n(C)c1)C2` (stereo unspecified): 0.3526%; for `Cc1ccc(N2CCCC(NCC(=O)NC(C3CC3)C3CC3)C2)nn1` (stereo unspecified): 84.95%.
The same measure for `Cc1nc2c(c(C)c1CC(=O)Nc1ccccc1F)c(=O)[nH]n2C`: -18.93%; for `COc1ccc2[nH]cc(C(=O)N3C[C@@H](O)[C@H](N4CCOCC4)C3)c2c1`: 129.4%.
`CCC[C@H]1CN(CCS(C)(=O)=O)C[C@@H]1NC(=O)c1cccnn1`: the “Percent Effect” value is recorded as 3.679%.
The same measure for `CCc1nccn1-c1cncc(C2CCCN2Cc2ccc(F)cc2)n1` (stereo unspecified): -3.137%; for `CCOCC(=O)NCCc1ccc(I)s1`: -15.02%.
Take `CC(C)Oc1cccc(-c2nc3c([nH]2)CCCNC3=O)c1`: the “Percent Effect” value worked out at 99.49%.
On to `CCCC1c2cccn2CCN1C(=O)c1cc(CC)no1` (stereo unspecified), for which the “Percent Effect” value came out at 123.5%.
On to `O=C(CC1CC1)NCc1cc(=O)n2c(n1)CN(Cc1ccoc1)CCC2`, for which the “Percent Effect” value was determined as 68.76%.
The same measure for `COc1ccc(Br)c(C(=O)N2CCC(c3n[nH]c(C4CC4)n3)CC2)c1`: 9.985%; for `N[C@H]1CN(CCCOc2ccccc2)C[C@@H]1C1CC1`: -13.64%.
In the case of `COc1ccc2c(c1)C1(CCN(Cc3ccccn3)CC1)N(C)CC2.O=C(O)C(F)(F)F.O=C(O)C(F)(F)F` it was -3.791%.
The same measure for `Cc1nnc(N2C[C@H]3OCC[C@H]3[C@H](C(=O)NCC3CC3)C2)s1.O=C(O)C(F)(F)F`: -6.656%; for `O=C(O)C(F)(F)F.O=C(O)C(F)(F)F.O=C(c1ccccn1)N1Cc2nccn2CC(CN2CCOCC2)C1` (stereo unspecified): -3.585%.
With `Cc1occc1C(=O)N1CCC2(CCCN(CC3CC3)C2=O)C1` (stereo unspecified), the “Percent Effect” value is -3.086%.
On to `Cc1cccc(CCC(=O)NCC2CCCN2c2cccnn2)c1` (stereo unspecified), for which the “Percent Effect” value was 7.373%.
